We go through 3 compounds from PubChem BioAssay (EPA / NIEHS).

The target of assay [1] is Bile acid receptor (Homo sapiens) (UniProt Q96RI1). As to the kind of experiment: OT_FXR_FXRSRC1_1440: Odyssey Thera (OT) 24-hour HEK293T Protein-Complementation Assay for Farnesoid X receptor/SRC-1 Co-activator (AID 2283384; active = hit-call score of the fitted dose curve at least 0.9, where 1 is the maximum). In a few lines: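 Cell-based binding reporter: interaction of FXR with SRC-1 brings reporter fragments together, giving a fluorescence signal read 24 h after dosing of HEK293T cells.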
Bile acid receptor (Homo sapiens), sequence (Q96RI1 whole entry, looked up, the tested form may be a part): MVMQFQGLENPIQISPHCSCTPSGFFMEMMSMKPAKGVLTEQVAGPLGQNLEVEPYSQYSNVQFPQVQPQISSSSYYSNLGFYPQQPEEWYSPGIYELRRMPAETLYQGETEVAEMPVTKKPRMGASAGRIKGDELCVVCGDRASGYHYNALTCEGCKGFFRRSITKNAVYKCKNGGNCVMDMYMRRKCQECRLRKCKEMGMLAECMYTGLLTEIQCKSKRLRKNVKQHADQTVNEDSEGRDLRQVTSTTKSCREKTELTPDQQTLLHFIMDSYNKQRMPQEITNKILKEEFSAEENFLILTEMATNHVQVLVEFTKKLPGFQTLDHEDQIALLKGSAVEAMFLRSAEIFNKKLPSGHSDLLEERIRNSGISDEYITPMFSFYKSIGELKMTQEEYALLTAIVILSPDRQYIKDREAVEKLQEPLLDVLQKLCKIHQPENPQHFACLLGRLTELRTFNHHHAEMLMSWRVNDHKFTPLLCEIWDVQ

Assay [2] deals with Retinoic acid receptor RXR-alpha (Homo sapiens) (UniProt P19793). As to the kind of experiment: OT_NURR1_NURR1RXRa_0480: Odyssey Thera (OT) 8-hour HEK293T Protein Complementation Assay for Nurr1/retinoid X receptor (RXR) (AID 2283385; active = hit-call score of the fitted dose curve at least 0.9, where 1 is the maximum). In a few lines:
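Compounds are applied to HEK293T cells carrying Nurr1 and RXRα linked to reporter fragments. After 8 h, fluorescence intensity reports heterodimer formation, with DMSO as baseline.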

Assay [3] addresses Peroxisome proliferator-activated receptor gamma (Homo sapiens) (UniProt P37231). As to the kind of experiment: OT_PPARg_PPARgSRC1_0480: Odyssey Thera (OT) 8-hour Protein-Complementation Assay for Peroxisome Proliferator-activated Receptor Gamma / SRC-1 Co-activator (AID 2283387; active = hit-call score of the fitted dose curve at least 0.9, where 1 is the maximum;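 also: nuclear to cytoplasmic split Venus YFP fluorescence ratio reporting PPARg SRC-1 interaction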). The gist of the method: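 Read-out: 488 nm N/C fluorescence ratio from complemented Venus YFP fragments, ≥350 cells per image, gain-of-signal fitted against DMSO baseline. Fusions of PPARg/SRC-1 with IFP1/IFP2 expressed transiently in HEK293T; compounds applied 8 h.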

The target is the same in assay [4]. In words: OT_PPARg_PPARgSRC1_1440: Odyssey Thera (OT) 24-hour Protein-Complementation Assay for Peroxisome Proliferator-activated Receptor Gamma/ SRC-1 Co-activator (AID 2283388; active = hit-call score of the fitted dose curve at least 0.9, where 1 is the maximum;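 also: nuclear to cytoplasmic ratio of reconstituted Venus YFP fluorescence in fixed imaged cells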). In a few lines: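 Readout: nuclear-to-cytoplasmic 488 nm fluorescence ratio, ≥350 cells per image, 8 images per well, after 24 h compound exposure of HEK293T expressing PPARg/SRC-1 split-YFP fusions. Activity fitted in positive direction against DMSO.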

A short description of assay [5]: CEETOX_H295R_11DCORT: CeeTox H295R High-throughput Steroidogenesis Assay for 11-Deoxycortisol (11DCORT) (AID 2283432).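 As to AC50: human adrenal H295R cells prestimulated with 10 µM forskolin for 48 h; 11-deoxycortisol secreted into the medium measured by LC-MS/MS.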 The settings on record: actives raise or lower the signal. The gist of the method:
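H295R cells; 10 uM forskolin prestim 48 h; compound in 0.1% DMSO 48 h; media extracted with MTBE; 11-deoxycortisol by LC-MS/MS, 7-point standard curve; gain/loss vs DMSO baseline; viability by MTT in same wells.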

A short description of assay [6]: CEETOX_H295R_ANDR: CeeTox H295R High-throughput Steroidogenesis Assay for Androstenedione (ANDR) (AID 2283436). The settings on record: actives raise or lower the signal. In a few lines: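 H295R human adrenal cells (passages ≤10) were exposed to test chemicals for 48 h; androstenedione in medium was MTBE-extracted and quantified by HPLC-MS/MS against a 7-point standard curve. Bidirectional fitting used DMSO as baseline.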

Assay [7] in a line: CEETOX_H295R_CORTIC: CeeTox H295R High-throughput Steroidogenesis Assay for Corticosterone (CORTIC) (AID 2283437).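 Also: corticosterone secreted into medium quantified by mass spectrometry.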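 As to AC50: human H295R adrenal cells prestimulated with forskolin before chemical exposure.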 The note with it: actives raise or lower the signal. The gist of the method: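 H295R cells were prestimulated 48 h with 10 uM forskolin, then exposed 48 h to test chemical in 0.1% DMSO. Medium corticosterone was MTBE-extracted and quantified by HPLC-MS/MS; bidirectional fit versus DMSO baseline.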

Assay [8] is described as follows: CEETOX_H295R_CORTISOL: CeeTox H295R High-throughput Steroidogenesis Assay for Cortisol (AID 2283438).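 Also: cortisol secreted into medium quantified by LC-MS/MS.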 The settings on record: actives raise or lower the signal. In a few lines: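 Human adrenocortical H295R cells (passage ≤10) received test chemicals for 48 h after forskolin priming. Secreted cortisol was measured by LC-MS/MS.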
Assay [9] is described as follows: CEETOX_H295R_DOC: CeeTox H295R High-throughput Steroidogenesis Assay for DOC (AID 2283439). The note with it: actives raise or lower the signal. The gist of the method: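 Secreted DOC was quantified from H295R media by HPLC-MS/MS after 48 h chemical exposure following 48 h forskolin (10 uM) prestimulation. Values were fitted in both directions relative to DMSO, the negative control and baseline.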

The nature of assay [10]: CEETOX_H295R_PROG: CeeTox H295R High-throughput Steroidogenesis Assay for Progesterone (PROG) (AID 2283442).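 As to AC50: human H295R adrenal cells primed with 10 µM forskolin before dosing.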 The settings on record: actives raise or lower the signal. The gist of the method:
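Progesterone read-out: HPLC-MS/MS on MTBE extracts of conditioned medium after 48 h chemical exposure of forskolin-primed (10 uM, 48 h) H295R cells. Gain or loss of signal was fitted relative to DMSO baseline.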

Read-out in assay [11]: Tumor necrosis factor receptor superfamily member 6 (Homo sapiens) (UniProt P25445)
As to the kind of experiment: LTEA_HepaRG_FAS: Life Technologies and Expression Analysis (LTEA) Assay for Fas cell surface death receptor (FAS) using HepaRG (AID 2283447). The settings on record: mRNA level, 48 h; actives raise or lower the signal. The gist of the method:
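Differentiated human HepaRG cells, pre-cultured 48 h, were exposed in duplicate for 48 h to 8-point half-log concentrations (top 100 uM, 0.5% DMSO) in serum-free induction medium; FAS mRNA measured by qRT-PCR, normalized to ACTB/GAPDH/POLR2A, bidirectional fit versus DMSO.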

Read-out in assay [12]: Fatty acid synthase (Homo sapiens) (UniProt P49327)
In words: LTEA_HepaRG_FASN: Life Technologies and Expression Analysis (LTEA) Assay for Fatty Acid Synthase (FASN) using HepaRG (AID 2283448). The note with it: mRNA level, 48 h; actives raise or lower the signal. The gist of the method:
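Transcript-level assay: HepaRG liver cells are treated for 48 h across an eight-point range topping at 100 uM, and FASN mRNA, normalized to three housekeeping genes, is compared with DMSO controls in both directions.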

Read-out in assay [13]: Cyclin D2 (CCND2), CCND2 (gene 894)
As to the kind of experiment: LTEA_HepaRG_CCND2: Life Technologies and Expression Analysis (LTEA) Assay for Cyclin D2 (CCND2) using HepaRG (AID 2283449).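 Also: CCND2 transcript measured by TaqMan qRT-PCR and normalised to three housekeeping genes.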 The settings on record: mRNA level, 48 h; actives raise or lower the signal. The gist of the method: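 Differentiated human HepaRG cells were exposed for 48 h in serum-free induction medium to eight half-log concentrations topping at 100 uM (0.5% DMSO vehicle). CCND2 mRNA was quantified by TaqMan qRT-PCR, normalised to ACTB, GAPDH and POLR2A, and fitted bidirectionally against DMSO.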

Read-out in assay [14]: Cyclin Dependent Kinase Inhibitor 1A (CDKN1A), CDKN1A (gene 1026)
As to the kind of experiment: LTEA_HepaRG_CDKN1A: Life Technologies and Expression Analysis (LTEA) Assay for Cyclin Dependent Kinase Inhibitor 1A (CDKN1A) using HepaRG (AID 2283450). The settings on record: mRNA level, 48 h; actives raise or lower the signal. The gist of the method:
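HepaRG, 48 h dosing, 8-pt half-log series from 100 uM top, 0.5% DMSO vehicle, duplicates. Readout: TaqMan qRT-PCR of CDKN1A transcript, housekeeping-normalized (ACTB, GAPDH, POLR2A). Up/down curve fit relative to DMSO.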

Read-out in assay [15]: catalase (CAT), CAT (gene 847)
As to the kind of experiment: LTEA_HepaRG_CAT: Life Technologies and Expression Analysis (LTEA) Assay for catalase (CAT) using HepaRG (AID 2283452). The settings on record: mRNA level, 48 h; actives raise or lower the signal. The gist of the method: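 Differentiated HepaRG cells in serum-free induction medium were dosed 48 h in duplicate, eight half-log concentrations from 100 uM in 0.5% DMSO. Transcript measured by TaqMan qRT-PCR, normalised to ACTB/GAPDH/POLR2A, fitted bidirectionally against DMSO.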

Read-out in assay [16]: flavin-containing dimethylaniline monooxygenases 3 (FMO3), FMO3 (gene 2328)
In words: LTEA_HepaRG_FMO3: Life Technologies and Expression Analysis (LTEA) Assay for flavin-containing dimethylaniline monooxygenases 3 (FMO3) using HepaRG (AID 2283453).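 As to AC50: FMO3 transcript by TaqMan qRT-PCR normalized to ACTB GAPDH and POLR2A.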 The note with it: mRNA level, 48 h; actives raise or lower the signal. In a few lines:
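HepaRG, 48 h exposure, 8-pt half-log series from 100 uM, 0.5% DMSO vehicle, duplicates; FMO3 transcript by Fluidigm TaqMan qRT-PCR, housekeeping-normalized; gain/loss fit vs DMSO.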

Read-out in assay [17]: Cytochrome P450 (CYP1A1), CYP1A1 (gene 1543)
In words: LTEA_HepaRG_CYP1A1: Life Technologies and Expression Analysis (LTEA) Assay for Cytochrome P450 (CYP1A1) using HepaRG (AID 2283454). The settings on record: mRNA level, 48 h; actives raise or lower the signal. The gist of the method:
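qRT-PCR read-out: CYP1A1 transcript normalized to three housekeeping genes, fitted bidirectionally against 0.5% DMSO vehicle baseline. Human HepaRG cells, 48 h chemical exposure, 8-point half-log series topping at 100 uM.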

Read-out in assay [18]: CFLAR gene, CFLAR (gene 8837)
In words: LTEA_HepaRG_CFLAR: Life Technologies and Expression Analysis (LTEA) Assay for CFLAR gene using HepaRG (AID 2283455). The settings on record: mRNA level, 48 h; actives raise or lower the signal. The gist of the method: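 HepaRG cells were plated for 48 h, switched to serum-free induction medium, then exposed in duplicate for 48 h to 8 concentrations (top 100 uM, half-log steps, 0.5% DMSO). CFLAR mRNA was measured by qRT-PCR, normalized to ACTB, GAPDH and POLR2A.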

The target of assay [19] is Retinoic acid receptor RXR-alpha (Homo sapiens) (UniProt P19793). As to the kind of experiment: OT_NURR1_NURR1RXRa_1440: Odyssey Thera (OT) 24-hour HEK293T Protein Complementation Assay for Nurr1/retinoid X receptor (RXR) (AID 2283386; active = hit-call score of the fitted dose curve at least 0.9, where 1 is the maximum). The gist of the method:
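Measured as fluorescence from a reconstituted split reporter, this 24 h HEK293T complementation assay scores compound-induced gain of Nurr1/RXRα association relative to DMSO.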

Read-out in assay [20]: Cyclin D1 (CCND1), CCND1 (gene 595)
In words: LTEA_HepaRG_CCND1: Life Technologies and Expression Analysis (LTEA) Assay for Cyclin D1 (CCND1) using HepaRG (AID 2283451). The settings on record: mRNA level, 48 h; actives raise or lower the signal. In a few lines:
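qRT-PCR (Fluidigm 96.96 array) read-out of transcript level, housekeeping-normalized (ACTB/GAPDH/POLR2A). HepaRG cells, 48 h chemical exposure, 8-point half-log series from 100 uM, 0.5% DMSO vehicle; gain or loss relative to DMSO baseline.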

The AC50 is the midpoint of the concentration-response curve, whichever way the signal moves.

Results filed as inconclusive are left out. Calls of active or inactive are those of the source. The calls were made as follows, unless noted: active = hit-call score of the fitted dose curve at least 0.9, where 1 is the maximum; inactive = score below 0.9.

Fatty acid synthase (Homo sapiens), sequence (P49327 whole entry, looked up): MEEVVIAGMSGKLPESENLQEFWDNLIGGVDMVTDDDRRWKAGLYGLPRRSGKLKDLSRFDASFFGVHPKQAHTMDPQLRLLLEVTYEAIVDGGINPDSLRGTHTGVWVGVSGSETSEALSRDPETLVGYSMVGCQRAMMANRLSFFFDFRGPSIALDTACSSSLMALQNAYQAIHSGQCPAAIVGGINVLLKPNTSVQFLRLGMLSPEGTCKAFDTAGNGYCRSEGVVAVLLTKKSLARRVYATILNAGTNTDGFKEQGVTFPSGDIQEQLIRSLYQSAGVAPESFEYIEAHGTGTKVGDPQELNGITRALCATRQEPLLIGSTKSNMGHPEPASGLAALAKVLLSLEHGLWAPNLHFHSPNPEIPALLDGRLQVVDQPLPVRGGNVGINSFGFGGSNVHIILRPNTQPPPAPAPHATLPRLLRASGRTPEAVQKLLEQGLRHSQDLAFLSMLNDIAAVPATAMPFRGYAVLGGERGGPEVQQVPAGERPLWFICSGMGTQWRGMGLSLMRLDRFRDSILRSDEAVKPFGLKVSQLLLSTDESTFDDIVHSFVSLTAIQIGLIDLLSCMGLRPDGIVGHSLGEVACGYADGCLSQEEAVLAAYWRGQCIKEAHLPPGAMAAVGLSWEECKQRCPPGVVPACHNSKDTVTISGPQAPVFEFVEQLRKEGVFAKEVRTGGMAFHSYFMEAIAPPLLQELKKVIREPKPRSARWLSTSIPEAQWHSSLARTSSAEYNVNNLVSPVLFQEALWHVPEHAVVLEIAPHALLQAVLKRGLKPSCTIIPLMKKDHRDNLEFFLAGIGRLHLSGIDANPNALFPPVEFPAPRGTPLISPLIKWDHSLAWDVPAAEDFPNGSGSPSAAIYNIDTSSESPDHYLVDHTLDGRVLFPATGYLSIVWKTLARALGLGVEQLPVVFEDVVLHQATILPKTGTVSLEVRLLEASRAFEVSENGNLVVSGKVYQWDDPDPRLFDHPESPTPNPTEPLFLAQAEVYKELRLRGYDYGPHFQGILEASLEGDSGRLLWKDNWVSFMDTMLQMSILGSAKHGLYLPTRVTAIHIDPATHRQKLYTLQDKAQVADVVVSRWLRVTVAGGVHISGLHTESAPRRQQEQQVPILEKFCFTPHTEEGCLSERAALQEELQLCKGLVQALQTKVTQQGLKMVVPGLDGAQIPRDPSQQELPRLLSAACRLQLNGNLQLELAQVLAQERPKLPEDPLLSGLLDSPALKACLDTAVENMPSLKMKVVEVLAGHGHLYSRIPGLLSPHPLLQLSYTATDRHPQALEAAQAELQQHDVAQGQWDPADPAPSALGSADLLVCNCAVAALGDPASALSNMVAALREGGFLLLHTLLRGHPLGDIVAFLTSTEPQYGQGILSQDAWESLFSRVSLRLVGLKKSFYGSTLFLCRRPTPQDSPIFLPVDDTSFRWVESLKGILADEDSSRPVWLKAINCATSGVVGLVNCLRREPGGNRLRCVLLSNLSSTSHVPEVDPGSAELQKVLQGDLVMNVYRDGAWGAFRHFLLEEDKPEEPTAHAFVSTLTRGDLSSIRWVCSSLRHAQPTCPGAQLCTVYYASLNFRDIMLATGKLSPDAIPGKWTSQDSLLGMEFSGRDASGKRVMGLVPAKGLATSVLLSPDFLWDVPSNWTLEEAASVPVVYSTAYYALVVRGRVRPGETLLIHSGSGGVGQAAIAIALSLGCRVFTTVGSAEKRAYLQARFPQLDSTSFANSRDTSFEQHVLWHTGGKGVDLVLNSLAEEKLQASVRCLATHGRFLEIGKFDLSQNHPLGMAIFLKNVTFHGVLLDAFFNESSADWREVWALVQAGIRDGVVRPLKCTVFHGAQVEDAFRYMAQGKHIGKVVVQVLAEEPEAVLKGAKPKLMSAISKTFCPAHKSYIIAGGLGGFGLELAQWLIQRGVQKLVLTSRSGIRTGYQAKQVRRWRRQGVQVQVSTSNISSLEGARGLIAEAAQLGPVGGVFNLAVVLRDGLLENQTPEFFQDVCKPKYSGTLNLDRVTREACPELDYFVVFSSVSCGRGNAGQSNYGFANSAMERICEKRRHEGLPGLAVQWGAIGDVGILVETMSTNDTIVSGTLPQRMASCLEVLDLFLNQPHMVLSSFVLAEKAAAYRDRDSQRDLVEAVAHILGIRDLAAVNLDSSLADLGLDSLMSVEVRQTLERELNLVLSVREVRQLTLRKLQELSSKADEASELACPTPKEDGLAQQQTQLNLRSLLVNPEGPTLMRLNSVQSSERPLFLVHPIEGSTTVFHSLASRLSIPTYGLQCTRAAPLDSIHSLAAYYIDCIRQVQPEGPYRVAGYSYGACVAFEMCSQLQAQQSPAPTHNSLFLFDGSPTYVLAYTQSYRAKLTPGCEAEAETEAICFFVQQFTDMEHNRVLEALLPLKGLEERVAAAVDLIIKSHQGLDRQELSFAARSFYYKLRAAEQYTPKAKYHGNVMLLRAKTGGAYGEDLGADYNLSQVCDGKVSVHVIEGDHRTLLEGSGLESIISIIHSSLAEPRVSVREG
Retinoic acid receptor RXR-alpha (Homo sapiens), sequence (P19793 whole entry, looked up, the tested form may be a part): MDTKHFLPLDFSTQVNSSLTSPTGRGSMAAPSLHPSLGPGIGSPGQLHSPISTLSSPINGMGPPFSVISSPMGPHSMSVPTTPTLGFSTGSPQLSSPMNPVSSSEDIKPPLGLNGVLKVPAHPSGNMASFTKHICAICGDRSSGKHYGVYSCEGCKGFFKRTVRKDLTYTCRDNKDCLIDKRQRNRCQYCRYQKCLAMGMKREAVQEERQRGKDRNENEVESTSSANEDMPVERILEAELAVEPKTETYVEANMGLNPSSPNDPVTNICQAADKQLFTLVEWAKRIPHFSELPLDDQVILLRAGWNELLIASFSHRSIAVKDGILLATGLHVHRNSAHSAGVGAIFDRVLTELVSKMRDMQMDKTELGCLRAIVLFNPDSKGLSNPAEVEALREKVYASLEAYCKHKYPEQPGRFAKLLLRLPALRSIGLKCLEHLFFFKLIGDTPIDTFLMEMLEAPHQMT
Peroxisome proliferator-activated receptor gamma (Homo sapiens), sequence (P37231 whole entry, looked up, the tested form may be a part): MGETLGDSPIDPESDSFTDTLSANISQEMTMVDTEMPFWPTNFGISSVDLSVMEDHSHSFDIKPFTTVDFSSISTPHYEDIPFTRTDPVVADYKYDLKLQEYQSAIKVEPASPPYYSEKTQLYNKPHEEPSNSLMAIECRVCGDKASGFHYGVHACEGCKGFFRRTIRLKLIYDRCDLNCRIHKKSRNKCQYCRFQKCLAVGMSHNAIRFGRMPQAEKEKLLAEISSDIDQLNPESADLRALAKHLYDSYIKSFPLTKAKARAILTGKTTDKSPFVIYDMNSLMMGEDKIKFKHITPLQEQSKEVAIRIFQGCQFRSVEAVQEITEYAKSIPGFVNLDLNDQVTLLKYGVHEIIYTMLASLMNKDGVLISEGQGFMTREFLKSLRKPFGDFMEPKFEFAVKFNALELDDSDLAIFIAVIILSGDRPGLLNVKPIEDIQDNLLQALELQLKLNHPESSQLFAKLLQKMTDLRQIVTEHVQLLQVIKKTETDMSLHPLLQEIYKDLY

As to `Cc1c2ccccc2c(C)c2c1ccc1ccccc12`, the result in assay [1], in assay [2], in assay [3], in assay [4], in assay [5] and in [6] was inactive. Besides, the compound was classed as inactive in [7], in [8], in assay [9], in [10] and in assay [13]. The AC50 is 66.1 µM (active) in assay [11]; 51 µM (active) in [12]; 35.1 µM (active) in [14]; 48.5 µM (active) in assay [15]; 34.2 µM (active) in assay [16]; 11.9 µM (active) in assay [17]. The AC50 in assay [18] is 40.9 µM (active).
With `C[C@]12CC[C@@H]3c4ccc(O)cc4CC[C@H]3[C@@H]1CC[C@H]2O`, the compound was called inactive in assay [2], in assay [19], in [3], in assay [4], in assay [11] and in assay [12]. The call in [13], in [15], in assay [16] and in assay [18] was inactive. The half-maximal activity concentration (AC50) in assay [5] is 3.52 µM (active); in assay [7], 2.13 µM (active); in assay [8], 2.17 µM (active); in [9], 3.31 µM (active); in [10], 2 µM (active); in assay [14] it was 50 µM (active). Further, the AC50 in assay [17] was 18.5 µM (active).
Regarding `CO[C@H]1/C=C/O[C@@]2(C)Oc3c(C)c(O)c4c(O)c(c(/C=N/N5CCN(C)CC5)c(O)c4c3C2=O)NC(=O)/C(C)=C\C=C\[C@H](C)[C@H](O)[C@@H](C)[C@@H](O)[C@@H](C)[C@H](OC(C)=O)[C@@H]1C`, the outcome in [2], in assay [19], in assay [3], in assay [4], in assay [10] and in [11] was inactive. For the same compound, the result in [12], in [14], in assay [20], in assay [15], in assay [16] and in assay [18] was inactive. Further, the AC50 in [17] is 31.2 µM (active).
